# Screens as filed in PubChem BioAssay.
# TGFb SMAD3 inh: TGF-b pathway inhibition; hit rate 1.2% among 410,000; HepG2 CAGA-GFP TGF-b/SMAD3 reporter, GFP fluorescence, 18 h; TGF-beta stimulated, 500 pg/mL final; Potency, µM (titrated, usually from 46.1 µM), for the others: at the highest dose activity, negative = inhibition, usual class: inhibitors; further: on the % scale 0 is the no-effect control and ±100 the full control effect; nearly all actives have a fitted effect of over 65% in size
#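 GFP signal (ex488/em500-530) from TGF-beta-stimulated HEPG2 CAGA-GFP cells, 500 pg/mL final, 18 h at 37 degrees C in DMEM plus 1% FBS, normalized to unstimulated and DMSO-stimulated controls.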
# HepG2 tox: counter-screen for TGF-b inhibitors: cytotoxicity in HepG2 cells; HepG2 CAGA-GFP viability, ATP luminescence, 18 h; Potency, µM (top dose mostly 46.1 µM), inactives show at the top dose activity change, negative = cytotoxicity, hits mostly cytotoxic; hit rate 0.76% among 410,000; AID 588856
#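 HepG2 CAGA-GFP cells (1000/well, DMEM with 1% FBS) received compound, then TGF-beta at 500 pg/mL final, and were incubated 18 hours at 37 degrees C. Viability was read by CellTiter-Glo luminescence. Media-only wells were set as complete cell-killing and DMSO as no toxicity.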
# HT1080 IDH1KD tx: toxicity to HT-1080 IDH1 knockdown cells (counter line). hit rate 2% among 360,000. HT-1080 IDH1 knockdown viability, ATP luminescence, 48 h. AID 686971. Potency, µM (top dose mostly 46.1 µM), for the others: at the top dose activity, negative = toxicity, actives largely listed as cytotoxic;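 further: 0% = DMSO wells and -100% = cell-free medium wells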
#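 Luminescent ATP read-out (CellTiter-Glo, 10 min at room temperature) after 48 h compound exposure at 37 °C gave viability of IDH1-knockdown HT-1080 cells. Activity was normalised to DMSO and cell-free wells, then fitted as concentration-response curves.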
# DT40 TDP1 no CPT: qHTS for Inhibitors of human tyrosyl-DNA phosphodiesterase 1 (TDP1): qHTS in cells in absence of CPT. DT40 Tdp1-/- hTDP1 cells, no CPT, ATP luminescence, 48 h. Potency, µM (highest dose often 46.2 µM), without a hit: at the highest dose activity change, negative = growth inhibition, usual class: inhibitors. hit rate 15% among 420,000. AID 686978, 2013; further: on the % scale 0 is the no-effect control and ±100 the full control effect; nearly all actives have a fitted effect of over 55% in size
#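 No-CPT arm: Tdp1-/-;hTDP1 DT40 cells (400/well) plus compounds, incubated ≥48 hr at 37 °C. Readout CellTiter-Glo luminescence.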
# HT1080NT lethal: kills 2HG-producing HT-1080-NT fibrosarcoma cells | hit rate 1.6% among 360,000 | AID 686970 | HT-1080-NT fibrosarcoma viability, CellTiter-Glo ATP luminescence, 48 h | Potency, µM (titrated, usually from 46.1 µM), inactives show at the top dose activity, negative = less viability, hits mostly cytotoxic;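 further: NT is the 2HG producing partner of a matched IDH1 knockdown line; 0% = DMSO-treated cells and -100% = media-only wells without cells; nearly all actives have a fitted effect of over 55% in size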
#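 Viability by CellTiter-Glo luminescence after 48 h compound exposure at 37C of HT-1080-NT cells (750/well, RPMI, 5% FBS). % activity scaled between DMSO wells and medium-only wells, then curve-fitted and categorized by curve class.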
# TDP1 cell CPT: growth inhibition of DT40 Tdp1-/-;hTDP1 cells with camptothecin (screen for TDP1 inhibitors) | chicken DT40 Tdp1-/-;hTDP1 cells + 20 nM CPT, ATP luminescence, 48 h | hit rate 12% among 420,000 | Potency, µM (titrated, usually from 46.2 µM), for the others: top-dose activity change, negative = growth inhibition, most hits filed as inhibitors | AID 686979; further: on the % scale 0 is the no-effect control and ±100 the full control effect; nearly all actives have a fitted effect of over 55% in size
#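 Chicken DT40 Tdp1-/- cells complemented with human TDP1, 400 cells/well, exposed to compounds plus 20 nM camptothecin for at least 48 h at 37 C; viability read as ATP content by CellTiter-Glo luminescence.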
# Active calls of the source: *; ? = inconclusive; . = not tested or not shown; [ ] = dose if it differs, or a comment. This is a sample that favours compounds with a hit; in the whole collection about 17% have one here. The call rests on the fitted dose curve; in most records, active means well fitted curve in the direction sought with a large enough effect; inconclusive means small, poorly fitted or top-dose-only effect, or another doubt; inactive means no such curve, though single readings can be large; an effect the other way counts as inactive or inconclusive. Potency means the concentration at half of the fitted maximal effect.
SMILES,TGFb SMAD3 inh,HepG2 tox,HT1080 IDH1KD tx,DT40 TDP1 no CPT,HT1080NT lethal,TDP1 cell CPT
N#Cc1cccc(NC(=O)CN2CCN(Cc3ccccc3)CC2)c1,0%,-3%,22%,-18%,13%,-1%
CC(Sc1ccc(S(=O)(=O)N2CCOCC2)cn1)C(=O)Nc1ccc(Cl)cc1Cl (centres undefined),-10%,-6%,1%,?,0%,?
COc1cc(OC)c(NC(=O)c2ccc3nc(C(C)C)oc3c2)cc1Cl,-1%,-2%,.,18µM*,.,9.2µM*
Cc1ccc(S(=O)(=O)Cc2ccccc2Cl)cc1,-10%,-23%,?,21µM*,-25%,?
CN1CCN(c2ncnc3c2ncn3[C@H]2CN(C)C[C@@H](CO)O2)CC1,14%,2%,?,-26%,20%,-19%
COc1ccccc1C(=O)NCCC(=O)NC1CCC(C)CC1 (centres undefined),7%,-7%,9%,-15%,0%,0%
O=C(CNC(=O)c1ccco1)OCC(=O)c1cccc2ccccc12,?,-5%,11%,?,6%,16µM*
CC(C)(C)NC(=O)C[C@H]1C[C@H](C(=O)N2CCCCC2)[C@@]2(C)c3[nH]c4cc(-c5ccco5)ccc4c3CCN2C1=O,?,-28%,-17%,26µM*,-21%,?
COc1ccc(S(=O)(=O)NCC(c2ccc(N(C)C)cc2)N2CCOCC2)cc1 (centres undefined),-13%,-4%,.,-7%,.,-4%
COc1cccc(/C=N/NC(=O)c2cc3cc([N+](=O)[O-])ccc3s2)c1O,0%,10µM*,2.9µM*,0.46µM*,4.1µM*,0.92µM*
CCOC(=O)c1c(C)[nH]c(C(=O)COC(=O)c2cc(C)oc2C)c1C,-8%,-43%,-24%,-19%,-2%,?
CC(C)(C)N1C(=O)c2ccccc2NC(=O)C1C(=O)NCc1ccco1 (centres undefined),.,.,13%,3%,29%,1%
O=C(OCc1cn([C@H]2C[C@H](c3ccccc3)N(Cc3cccs3)C[C@@H]2O)nn1)c1ccccc1,-3%,-1%,3%,21µM*,-1%,?
COc1ccc(CNc2ccnc(-c3ccccc3Cl)n2)c(OC)c1,.,.,.,23µM*,.,?
CSc1nc2cc(S(=O)(=O)N3CCCCC3)ccc2s1,-22%,-3%,-17%,23µM*,-12%,?
NC(=O)c1ccc(NC(=O)CCc2nc3ccccc3s2)cc1,-2%,0%,1%,-6%,10%,1%
CCOc1cc(/C=N/NC(=O)CNc2cccc(C)c2)ccc1OC(=O)c1ccccc1,?,-3%,-1%,18µM*,-1%,?
CNc1c([N+](=O)[O-])cnn1-c1ccc(F)cc1,1%,-4%,5%,-3%,4%,1%
O=C(Cn1ncc2c3ccccc3n(Cc3cccc(Cl)c3)c2c1=O)Nc1ccc(F)cc1F,5%,-1%,.,21µM*,.,29µM*
C=CCNC(=S)NNC(=O)CCC(O)CCCCC (centres undefined),-2%,-32%,9%,18µM*,-1%,15µM*
NC(=S)NN=C1CCCCCCCCCC1,?,-35%,-6%,10µM*,5%,3.7µM*
COc1ccc(-c2nnc(SCC(=O)N(C)C3CCCCC3)o2)cc1OC,0%,-5%,.,12µM*,.,16µM*
Cc1cc(C)c(S(=O)(=O)Nc2ccccc2)c(C)c1,?,10%,-7%,?,1%,?
CCCc1c(Cc2cccc(F)c2)ncn1Cc1cccc(-c2ccccc2)c1,.,.,?,3.7µM*,?,3.3µM*
CC(C)(O)[C@@H]1[C@@H]2C[C@@]3(CC[C@]4(C)C(CCC5[C@@]6(C)CC[C@H](O)C(C)(C)C6CC[C@]54C)[C@@H]13)C(=O)O2 (some centres undefined),-2%,3%,11%,4%,6%,9%
SMILES,TGFb SMAD3 inh,HepG2 tox,HT1080 IDH1KD tx,DT40 TDP1 no CPT,HT1080NT lethal,TDP1 cell CPT
Cc1cc(N/N=C/c2cccc(Cl)c2)nc(NCc2ccccc2)n1,20µM*,10µM*,?,7.3µM*,?,8.2µM*
NC(CO)c1csc(Nc2ccc(C(F)(F)F)cn2)n1 (centres undefined),-1%,-33%,-25%,?,-15%,?
CCN1CCN(c2ncnc3c2cnn3-c2ccc(C)cc2)CC1,5%,-19%,.,?,.,?
CCc1ccccc1NC(=O)CSC1=C(C#N)C(c2ccc(O)c(OC)c2)C2=C(CCCC2=O)N1 (centres undefined),?,0%,5%,23µM*,7%,21µM*
COc1ccc(N(CC(=O)NCc2ccc3c(c2)OCO3)C(=O)c2csnn2)cc1,1%,-7%,4%,-8%,-1%,16%
Cc1ccc(C)c(CSc2ccc3nnc(CCNS(=O)(=O)c4ccccc4)n3n2)c1,0%,-4%,.,?,.,?
COC(=O)[C@H](Cc1ccccc1)NC(=O)Cn1cnc2c(NCc3ccccc3)ncnc21,-3%,-30%,-1%,?,-2%,3%
O=C(Cc1ccc(F)cc1)NCCc1csc(-c2cccc(F)c2)n1,-29%,-24%,.,?,.,?
